Measurements published in PubChem BioAssay (NCI).
This is part of a sample that, as a whole, favours compounds with a hit. Of some 83,000 tested, about 20% had one in any assay.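 Treatment: one concentration, 48 hours, 96-well format. Scoring: percent growth, with anything below 10 considered active.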 Calls of active or inactive are those of the source.

Assays:
Assay in all cases: NCI-60 one-dose screen, 48 h (100 = growth as untreated, 0 = no growth, -100 = all killed)
Settings in all cases: 10 µM unless noted
NCI-H23 lung = test system: NCI-H23 lung
NCI-H226 lung = test system: NCI-H226 lung
NCI-H322M lung = test system: NCI-H322M lung
HOP-62 NSCLC = test system: HOP-62 NSCLC
NCI-H460 lung = test system: NCI-H460 lung
NCI-H522 lung = test system: NCI-H522 lung
A549/ATCC NSCLC = test system: A549/ATCC NSCLC
786-0 renal = test system: 786-0 renal
DU-145 prostate = test system: DU-145 prostate
K-562 leukemia = test system: K-562 leukemia
MALME-3M melanoma = test system: MALME-3M melanoma
MDA-MB-231 breast = test system: MDA-MB-231 breast
RXF 393 renal = test system: RXF 393 renal
SF-268 CNS = test system: SF-268 CNS
SF-539 CNS = test system: SF-539 CNS
UACC-257 melanoma = test system: UACC-257 melanoma
M14 melanoma = test system: M14 melanoma
HCT-15 colon = test system: HCT-15 colon
SF-295 CNS = test system: SF-295 CNS

Measured: growth

Cc1nc(N)[nH]c(=O)c1C
inactive: NCI-H23 lung 97.4% | NCI-H226 lung 97% | NCI-H322M lung 96.6% | HOP-62 NSCLC 103% | NCI-H460 lung 106% | NCI-H522 lung 102% | A549/ATCC NSCLC 103% | 786-0 renal 103% | DU-145 prostate 109% | K-562 leukemia 86.9% | MALME-3M melanoma 156% | MDA-MB-231 breast 102% | RXF 393 renal 104% | SF-268 CNS 114% | SF-539 CNS 107% | UACC-257 melanoma 87% | M14 melanoma 105% | HCT-15 colon 122%

COc1cc(-c2cc(C(=O)Nc3nc4ccccc4s3)nc3cc(-c4ccccc4)nn23)cc(OC)c1OC
inactive: NCI-H23 lung 49.1% | NCI-H226 lung 70.2% | NCI-H322M lung 90.9% | HOP-62 NSCLC 46.6% | NCI-H460 lung 79.3% | NCI-H522 lung 18.8% | A549/ATCC NSCLC 77.5% | 786-0 renal 81.6% | DU-145 prostate 51.5% | K-562 leukemia 53.2% | MALME-3M melanoma 28.5% | MDA-MB-231 breast 66.1% | RXF 393 renal 66.7% | SF-295 CNS 53% | UACC-257 melanoma 59.1% | M14 melanoma 26.3% | HCT-15 colon 85.3%
active: SF-539 CNS 4.14%

NC(N)=N/N=C(/c1ccccc1)c1ccc(Cl)cc1
inactive: NCI-H23 lung 83.9% | NCI-H226 lung 88.8% | NCI-H322M lung 57.7% | HOP-62 NSCLC 85% | NCI-H460 lung 52.3% | NCI-H522 lung 59.5% | A549/ATCC NSCLC 68.3% | 786-0 renal 69.1% | DU-145 prostate 83% | K-562 leukemia 42.5% | MALME-3M melanoma 115% | MDA-MB-231 breast 105% | RXF 393 renal 94.9% | SF-268 CNS 62.2% | SF-539 CNS 93.3% | UACC-257 melanoma 38.4% | M14 melanoma 59.6% | HCT-15 colon 56.6%

COc1cc(C2NC(c3ccc(Cl)cc3)C(C)/C(=N/NC(N)=S)C2C)cc(OC)c1OC (stereo unspecified)
inactive: NCI-H23 lung 92.6% | NCI-H226 lung 85.9% | NCI-H322M lung 97.7% | HOP-62 NSCLC 99% | NCI-H460 lung 100% | NCI-H522 lung 65.6% | A549/ATCC NSCLC 94.9% | 786-0 renal 91.1% | DU-145 prostate 117% | MALME-3M melanoma 73% | MDA-MB-231 breast 101% | RXF 393 renal 85.9% | SF-268 CNS 101% | SF-295 CNS 117% | SF-539 CNS 88.8% | UACC-257 melanoma 103% | M14 melanoma 92.7% | HCT-15 colon 81.9%

CC(C)(C)c1ccc(S(=O)(=O)O)s1
inactive: NCI-H23 lung 115% | NCI-H226 lung 107% | NCI-H322M lung 111% | HOP-62 NSCLC 99% | NCI-H460 lung 106% | NCI-H522 lung 89.6% | A549/ATCC NSCLC 99.2% | 786-0 renal 95.6% | DU-145 prostate 108% | K-562 leukemia 77% | MDA-MB-231 breast 93.1% | RXF 393 renal 105% | SF-268 CNS 102% | SF-539 CNS 99.3% | UACC-257 melanoma 117% | M14 melanoma 107% | HCT-15 colon 107%

COc1ccc(C2=NNC(c3cc(Cc4ccc(O)c(C5CC(c6ccc(OC)cc6)=NN5)c4)ccc3O)C2)cc1 (stereo unspecified)
inactive: NCI-H23 lung 35.9% | NCI-H226 lung 82.6% | NCI-H322M lung 32.1% | HOP-62 NSCLC 60% | NCI-H460 lung 27.5% | A549/ATCC NSCLC 35.2% | 786-0 renal 56.1% | DU-145 prostate 69.3% | MALME-3M melanoma 78.9% | MDA-MB-231 breast 58.3% | RXF 393 renal 72.6% | SF-268 CNS 44% | SF-539 CNS 57.2% | UACC-257 melanoma 70.6% | M14 melanoma 59.3% | HCT-15 colon 43.3%
active: NCI-H522 lung -7.59% | SF-295 CNS 6.47%

O=C(COC(=O)[C@H](C[Se][Se]C[C@H](NC(=O)c1ccc(Br)cc1F)C(=O)OCC(=O)c1ccc(F)cc1)NC(=O)c1ccc(Br)cc1F)c1ccc(F)cc1
active: NCI-H23 lung -37.3% | NCI-H226 lung -73.2% | NCI-H322M lung -23.2% | HOP-62 NSCLC -6.31% | NCI-H460 lung -35.6% | NCI-H522 lung -85.2% | A549/ATCC NSCLC -41.2% | 786-0 renal -94.6% | DU-145 prostate -100% | K-562 leukemia -1.8% | MALME-3M melanoma -64.4% | MDA-MB-231 breast -82.2% | RXF 393 renal -99.3% | SF-268 CNS -74.1% | SF-295 CNS -65.8% | SF-539 CNS -98.5% | UACC-257 melanoma -50.2% | M14 melanoma -64.6% | HCT-15 colon -42.6%

O=C(C(=O)N1CCOCC1)c1ccc(OC2OC(CO)C(O)C(O)C2O)cc1 (stereo unspecified)
inactive: NCI-H23 lung 106% | NCI-H226 lung 107% | NCI-H322M lung 115% | HOP-62 NSCLC 107% | NCI-H460 lung 110% | NCI-H522 lung 79.9% | A549/ATCC NSCLC 107% | 786-0 renal 103% | DU-145 prostate 125% | MALME-3M melanoma 129% | MDA-MB-231 breast 107% | RXF 393 renal 112% | SF-268 CNS 115% | SF-295 CNS 115% | SF-539 CNS 96.3% | UACC-257 melanoma 96.5% | M14 melanoma 102% | HCT-15 colon 104%

Cc1c(C(N)=O)sc2nc(SCC(=O)Nc3ccc(Cl)cc3)n(-c3ccccc3)c(=O)c12
inactive: NCI-H23 lung 106% | NCI-H226 lung 108% | NCI-H322M lung 105% | HOP-62 NSCLC 109% | NCI-H460 lung 106% | NCI-H522 lung 89.2% | A549/ATCC NSCLC 116% | 786-0 renal 104% | DU-145 prostate 120% | K-562 leukemia 84.2% | MALME-3M melanoma 159% | MDA-MB-231 breast 93.1% | RXF 393 renal 95.8% | SF-268 CNS 101% | SF-539 CNS 110% | UACC-257 melanoma 104% | M14 melanoma 104%
